Results filed as inconclusive are left out. Values without a mark were called inactive. Activity calls are given as the source filed them. The call rests on the fitted dose curve; in most records, active means well fitted cell-killing curve with a large enough effect; inconclusive means small, poorly fitted or top-dose-only effect, or effect the other way; inactive means no such curve, though single readings can be large or run the other way.
What was measured:
[1] = Viability qHTS for spleen associated tyrosine kinase inhibitor (SYKi) naive MV4-11 cells (AID 1963823); details: MV4-11 AML viability, CellTiter-Glo luminescence, 72 h; series mostly up to 45 µM; further: nearly all actives have a fitted effect of over 40% in size
Summary of the method: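 Compounds were dispensed acoustically onto plates, MV4-11 cells (SYKi-naive) added at 500 per well, and plates incubated 72 hr at 37 C. CellTiter-Glo was added and luminescence measured after 10 min.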

[2] = Viability qHTS for spleen associated tyrosine kinase inhibitor (SYKi) drug resistant MV4-11 cells (AID 1963824); details: SYKi-resistant MV4-11 viability, CellTiter-Glo, 72 h; series mostly up to 45 µM; further: nearly all actives have a fitted effect of over 35% in size
Summary of the method: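 CellTiter-Glo luminescence, read 10 min after reagent addition, reports viability after a 72 hr compound exposure. Cells are an MV4-11 line made resistant to SYK inhibition, seeded at 500 per well onto compound-containing plates.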
Potency means the concentration at half of the fitted maximal effect.

| SMILES | Potency [1] | Potency [2] | viability (% of control) [1] | viability, % of control [2] |
| --- | --- | --- | --- | --- |
| Nc1c(-c2ccccc2)nc(Cl)c2c(O)n[nH]c(=O)c12 | inactive | inactive |  |  |
| COc1ccc(C2=NC(c3ccc(Cl)cc3)C(c3ccc(Cl)cc3)N2C(=O)N2CCNC(=O)C2)c(OC(C)C)c1 (centres undefined) | 16.4 µM (active) | 18.4 µM (active) |  |  |
| C=C[C@H]1[C@H](O[C@@H]2O[C@H](CO)[C@@H](O)[C@H](O)[C@H]2O)OC=C(C(=O)OC)[C@H]1C[C@@H]1N[C@H](C(=O)O)Cc2c1[nH]c1ccccc21 | inactive | inactive |  |  |
| CC1OC(OC2C(C)OC(OC3C(O)C(CO)OC(O[C@H]4CC[C@@]5(C)C(CC[C@]6(C)C5CC=C5C7[C@@H](C)[C@H](C)CC[C@]7(C(=O)O)CC[C@]56C(=O)O)C4(C)C)C3O)C(O)C2O)C(O)C(O)C1O (some centres undefined) |  |  | 75.5% [at 9.25 µM] | 78.3% [at 9.25 µM] |
| O=Nc1c2[nH]c3ccccc3nc-2c2ccccc12 | 5.8 µM (active) | 10.3 µM (active) |  |  |
| C=C1CC[C@H]2[C@@](C)(CCC(OC3OC(CO)C(O)C(O)C3O)[C@@]2(C)CO)C1C(=O)CC1=CCOC1=O (some centres undefined) | inactive | inactive |  |  |
| Cc1ccc(C(=O)/C=C/c2ccccc2)s1 | 8.2 µM (active) | 7.31 µM (active) |  |  |
| Cc1cc(-c2nc(C(=O)Nc3cn(C4CCOCC4)nc3C(N)=O)co2)ccn1 | 0.0461 µM (active) | 0.146 µM (active) |  |  |
| COC(=O)[C@H](O)[C@H]1C(C)(C)[C@H](OC(=O)C(C)C)[C@@]2(O)C(=O)[C@]1(C)C1CC[C@]3(C)C(CC(=O)O[C@H]3c3ccoc3)[C@]13O[C@@H]32 (some centres undefined) | inactive | inactive |  |  |
| OC[C@H]1O[C@@H](O[C@H]2[C@H](OCCc3ccccc3)O[C@H](CO)[C@@H](O)[C@@H]2O)[C@H](O)[C@@H](O)[C@@H]1O | inactive | inactive |  |  |
| COc1cc(/C=C/C(=O)O[C@@H]2C[C@](O)(C(=O)O)C[C@@H](O)[C@H]2O)ccc1O | inactive | inactive |  |  |
| CC(C)[C@@](C)(O)[C@@H]1CN(c2nc(-c3[nH]nc4ncccc34)c(F)cc2Cl)CCN1 | 0.366 µM (active) | 0.731 µM (active) |  |  |
| CCOc1ncc(S(=O)(=O)N2CCN(CC)CC2)cc1-c1nc2c(CC)n(CCOC)nc2c(=O)[nH]1 | inactive | inactive |  |  |
| CC1=C(CCC(C)O[C@@H]2O[C@H](CO)[C@@H](O)[C@H](O)[C@H]2O)C(C)(C)CC(O)C1 (some centres undefined) | inactive | inactive |  |  |
| C[C@]12CC[C@@H]3c4ccc(O)cc4CC[C@H]3[C@@H]1C[C@@H](O[C@@H]1O[C@H](C(=O)O)[C@@H](O)[C@H](O)[C@H]1O)[C@@H]2O | inactive | inactive |  |  |
| O=C1O[C@H](C(O)CO)C(=O)C1=O (some centres undefined) | inactive | inactive |  |  |
| CCCN(CCC)C(=O)C(CCC(=O)OCCCN1CCN(CCOC(=O)Cc2c(C)n(C(=O)c3ccc(Cl)cc3)c3ccc(OC)cc23)CC1)NC(=O)c1ccccc1 (centres undefined) | 23.1 µM (active) | 20.6 µM (active) |  |  |
| CC(=O)c1[nH]cc(CCC(=O)O)c1CC(=O)O | 0.231 µM (active) | inactive |  |  |
| CC(NC(=O)CC(=O)O)C(=O)Nc1ccccc1C(N)=O (centres undefined) | inactive | inactive |  |  |
| OC/C=C/c1ccc(O[C@@H]2O[C@H](CO)[C@@H](O)[C@H](O)[C@H]2O)cc1 | inactive | inactive |  |  |
| C[C@@H]1COCCN1c1cc(C2(S(C)(=O)=O)CC2)nc(-c2cccc3[nH]ccc23)n1 | 0.58 µM (active) | 0.366 µM (active) |  |  |
| COC(=O)Nc1ccc(-c2nc(N3CCOCC3)c3cnn(C4CCN(C(=O)OC)CC4)c3n2)cc1 | 0.662 µM (active) | 1.05 µM (active) |  |  |
| CC(=O)NCCCCn1c2c(c3ccccc31)C(=O)NCC2 | inactive | inactive |  |  |
| O=C(O[C@H]1[C@@H]2C[C@@H]3OC[C@@](O)([C@H]2[C@H](O[C@@H]2O[C@H](CO)[C@@H](O)[C@H](O)[C@H]2O)O3)[C@@H]1O)c1ccccc1 | inactive | inactive |  |  |
| C/C=C(\C)C(=O)OC[C@H]1O[C@@H](O[C@H]2[C@@H](O[C@H]3O[C@H](CO)[C@@H](O)[C@H](O)[C@H]3O[C@@H]3O[C@H](CO)[C@@H](O)[C@H](O)[C@H]3O)O[C@H](COC(=O)/C(C)=C/C)[C@@H](O)[C@@H]2O)[C@H](O)[C@@H](O)[C@@H]1O |  |  | 81.8% [at 9.25 µM] | 79.8% [at 9.25 µM] |
| C[C@H]1/C=C/C=C/C=C/C=C/C=C/[C@@H](O)[C@H](C(=O)O)[C@H](O)C[C@H](O)CCC[C@H](O)C[C@H](O)C[C@H](O)[C@@H](C)C(=O)O[C@@H]1C | inactive | inactive |  |  |

| SMILES | Potency [1] | Potency [2] | viability (% of control) [1] | viability, % of control [2] |
| --- | --- | --- | --- | --- |
| CC1CCC2C(C(=O)O)=COC(O[C@@H]3O[C@H](CO)[C@@H](O)[C@H](O)[C@H]3O)C12 (some centres undefined) | inactive | 16.1 µM (active) |  |  |
| Cc1nc(CN(C)c2ncnc3ccc(-c4ccc5c(c4)OCO5)cc23)cs1 | 3.26 µM (active) | 5.8 µM (active) |  |  |
| CC(=O)O[C@@H]1CC2C(C)(C)C(=O)C=C[C@]2(C)C2CC[C@@]3(C)[C@H](c4ccoc4)OC(=O)[C@H]4O[C@]43[C@@]21C (some centres undefined) | 10 µM (active) | 7.09 µM (active) |  |  |
| COc1ccc2c(c1)O[C@H](O[C@@H]1O[C@H](CO)[C@@H](O)[C@H](O)[C@H]1O)C(=O)N2 | inactive | inactive |  |  |
| CCCOC(c1cc2nccc(C(=O)O)c2[nH]1)c1ccccc1Cl (centres undefined) | inactive | inactive |  |  |
| CC1(C)CCC2(CC1)N[C@@H](C(=O)N[C@@H]1CC[C@@H](C(N)=O)OC1)[C@H](c1ccnc(Cl)c1F)[C@]21C(=O)Nc2cc(Cl)ccc21 | 16 µM (active) | 5.68 µM (active) |  |  |
| O=C(CC12CC3CC(CC(C3)C1)C2)Nc1cccc2nc(NCCNCCO)ccc12 | 18.6 µM (active) | 16.4 µM (active) |  |  |
| C/C=C1\[C@H](O[C@@H]2O[C@H](CO)[C@@H](O)[C@H](O)[C@H]2O)OC=C(C(=O)O)[C@H]1CC(=O)OCCc1ccc(O)cc1 | inactive | inactive |  |  |
| CC(=O)OC[C@@]12C(=O)C[C@@H](C)[C@]3(C[C@@H](c4ccoc4)O[C@H]3OC(C)=O)[C@H]1CCC[C@]21CO1 | inactive | inactive |  |  |
| CC(=O)O[C@@H]1[C@H](O[C@@H]2OC[C@](O)(CO)[C@H]2O)[C@@H](O[C@@H]2O[C@@H](C)[C@H](O)[C@@H](O[C@@H]3O[C@H](CO)[C@@H](O)[C@H](O)[C@H]3O)[C@H]2O)[C@H](OC(=O)[C@]23CCC(C)(C)C[C@H]2C2=CCC4[C@@]5(C)C[C@H](O)[C@H](O[C@@H]6O[C@H](C(=O)O)[C@@H](O)[C@H](O)[C@H]6O)[C@@](C)(C(=O)O)C5CC[C@@]4(C)[C@]2(C)CC3)O[C@@H]1C (some centres undefined) |  |  | 95.7% [at 9.25 µM] | 95.1% [at 9.25 µM] |
| CC1OC(OC2C(C)OC(OC3C(OC(=O)C45CCC(C)(C)CC4C4=CCC6C7(C)CCC(OC8OC(C(=O)O)C(O)C(O)C8OC8OC(CO)C(O)C(OC9OC(C)C(O)C(O)C9O)C8O)C(C)(CO)C7CCC6(C)C4(C)CC5)OC(CO)C(O)C3O)C(O)C2O)C(O)C(O)C1O (centres undefined) |  |  | 89.1% [at 9.25 µM] | 97% [at 9.25 µM] |
| CC(C)(C)n1nc(Cc2cccc3ccccc23)c2c(N)ncnc21 | 10.3 µM (active) | 13 µM (active) |  |  |
| O=C(C1=CCN2c3c(cccc31)OC[C@H]2CN1CCOCC1)c1cccc2ccccc12 | 14.6 µM (active) | 18.4 µM (active) |  |  |
| COC(=O)C1=C(C)NC(COC(N)=O)=C(C(=O)OC(C)C)C1c1cccc(Cl)c1Cl (centres undefined) | 21.1 µM (active) | 14.6 µM (active) |  |  |
| CC1=CC2/C=C(\C)CCC(O)C(=O)C(O)CC(=O)C23C(=O)NC(CC(C)C)C3C1C (centres undefined) | 10 µM (active) | 11.2 µM (active) |  |  |
| C=C[C@H]1[C@H](O[C@@H]2O[C@H](CO)[C@@H](O)[C@H](O)[C@H]2O)OC=C2C(=O)OCC[C@]21O | inactive | inactive |  |  |
| CC1CCC2(C(=O)O)CCC3(C)C(=CCC4C5(C)CCC(O)C(C)(C(=O)O)C5CCC43C)C2C1(C)O (centres undefined) | inactive | inactive |  |  |
| Cc1cn(-c2cc(NC(=O)c3ccc(C)c(Nc4nccc(-c5cnccn5)n4)c3)cc(C(F)(F)F)c2)cn1 | inactive | inactive |  |  |
| CN1CCN(C(=O)c2ccc3cc(CCNc4ncnc5ccc(C#N)cc45)ccc3c2)CC1 | 0.92 µM (active) | 0.461 µM (active) |  |  |
| CCCCNc1ncc(C(=O)NCc2ccc(-n3ccnc3)cc2)c(NC2CCC(O)CC2)n1 (centres undefined) | 0.092 µM (active) | 0.259 µM (active) |  |  |
| C=C(C(=O)O)[C@@H]1CC[C@@]2(C)CC[C@@H](O)C(=C)C2C1 (some centres undefined) | inactive | inactive |  |  |
| CN1C(=O)c2ccccc2-n2c(nc3ccccc3c2=O)[C@@]12O[C@H]2c1ccccc1 | 3.6 µM (active) | inactive |  |  |
| CC1CCC2C(C)(C)[C@H](O)CC[C@]2(C)C12Cc1c(O)cc3c(c1O2)CN(C(CCC(=O)O)C(=O)O)C3=O (some centres undefined) | inactive | inactive |  |  |
| CC(C)(C#N)c1ccc(N2C(=O)OCc3cnc4ccc(-c5cnc6ccccc6c5)cc4c32)cc1 | 1.03 µM (active) | 1.46 µM (active) |  |  |
| CCC(C)(NC(=O)C(CCC(N)=O)NC(=O)C1CC(O)CN1C(=O)C(C)(C)NC(=O)C(C)(C)NC(=O)C(CC(C)C)NC(=O)CNC(=O)C(NC(=O)C(C)(C)NC(=O)C(C)(C)NC(=O)C(C)(C)NC(=O)C(Cc1ccccc1)NC(C)=O)C(C)C)C(=O)N1CC(O)CC1C(=O)NC(C)(C)C(=O)NC(CO)Cc1ccccc1 (centres undefined) | 1.74 µM (active) | 0.616 µM (active) |  |  |
| CN(CC(=O)N(Cc1ccc(C2CCCCC2)cc1)c1ccc(C(=O)O)cc1)S(=O)(=O)c1c(F)c(F)c(F)c(F)c1F | 1.84 µM (active) | 1.03 µM (active) |  |  |

From PubChem BioAssay (NCATS)
